This is a sample that favours compounds with a hit; in the whole collection about 17% have one here.
TDP1 inh – inhibitors of human tyrosyl-DNA phosphodiesterase TDP1. Q9NUW8. recombinant TDP1, AlphaScreen DNA substrate cleavage. Potency, µM (highest dose often 130 µM), for the others: at the top dose activity change, negative = inhibition, usual class: inhibitors. 0.28% of 350,000 active; further: on the % scale 0 is the no-effect control and ±100 the full control effect; nearly all actives have a fitted effect of over 40% in size
Target sequence (Q9NUW8 whole entry, looked up): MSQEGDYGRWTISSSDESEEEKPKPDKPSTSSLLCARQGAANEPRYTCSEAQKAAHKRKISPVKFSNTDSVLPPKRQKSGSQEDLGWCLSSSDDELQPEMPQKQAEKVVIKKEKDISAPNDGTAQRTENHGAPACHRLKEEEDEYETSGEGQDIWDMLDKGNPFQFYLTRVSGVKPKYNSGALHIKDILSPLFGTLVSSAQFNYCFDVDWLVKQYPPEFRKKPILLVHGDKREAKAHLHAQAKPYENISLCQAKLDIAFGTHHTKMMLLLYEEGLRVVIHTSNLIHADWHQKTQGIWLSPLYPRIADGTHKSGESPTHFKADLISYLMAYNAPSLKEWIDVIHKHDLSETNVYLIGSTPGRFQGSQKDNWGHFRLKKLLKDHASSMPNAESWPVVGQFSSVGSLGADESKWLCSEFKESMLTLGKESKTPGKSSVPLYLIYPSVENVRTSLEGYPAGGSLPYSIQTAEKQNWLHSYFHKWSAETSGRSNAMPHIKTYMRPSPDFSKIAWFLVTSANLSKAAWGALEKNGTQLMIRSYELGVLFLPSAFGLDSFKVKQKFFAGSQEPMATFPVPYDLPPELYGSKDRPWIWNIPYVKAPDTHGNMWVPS
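Here, a 5' biotin and 3' phosphotyrosine-FITC DNA oligonucleotide reports Tdp1 activity: intact substrate bridges AlphaScreen beads, while cleavage leaves a 3' phosphate and drops signal. All incubations at room temperature.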
TDP1 cell CPT – growth inhibition of DT40 Tdp1-/-;hTDP1 cells with camptothecin (screen for TDP1 inhibitors) | AID 686979 | chicken DT40 Tdp1-/-;hTDP1 cells + 20 nM CPT, ATP luminescence, 48 h | Potency, µM (series often up to 46.2 µM), without a hit: at the highest dose activity change, negative = growth inhibition, usual class: inhibitors | 12% of 420,000 active; further: on the % scale 0 is the no-effect control and ±100 the full control effect; nearly all actives have a fitted effect of over 55% in size
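Chicken DT40 Tdp1-/- cells complemented with human TDP1, 400 cells/well, exposed to compounds plus 20 nM camptothecin for at least 48 h at 37 C; viability read as ATP content by CellTiter-Glo luminescence.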
ClpP mod – qHTS Assay for Activators of ClpP; ATP-dependent Clp protease proteolytic subunit (Bacillus subtilis (strain 168)), P80244; AID 651965, 2013; Potency, µM (doses to about 57.5 µM), for inactives: at the highest dose activity change, negative = active; purified B. subtilis ClpP, FRET peptide cleavage, 20 min; 1.9% of 340,000 active; active means well fitted falling curve with a large enough effect; inconclusive means small, poorly fitted or top-dose-only effect; inactive means no such curve, though single readings can be large or run the other way; further: the source files actives as falling curves though it sought activators and does not explain the sign; nearly all actives have a fitted effect of over 65% in size
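FRET quenching reversal measured ClpP activation: 10 microg/mL B. subtilis ClpP at pH 8 with the FRET-FV decapeptide, read at 430 nm after 320 nm excitation. The 20-min minus 0-min signal was scaled between DMSO/no-enzyme wells and ADEP (5.8 microM final).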
TDP1 cell noCPT – qHTS for Inhibitors of human tyrosyl-DNA phosphodiesterase 1 (TDP1): qHTS in cells in absence of CPT | 15% of 420,000 active | AID 686978, 2013 | DT40 Tdp1-/- hTDP1 cells, no CPT, ATP luminescence, 48 h | Potency, µM (titrated, usually from 46.2 µM), inactives show top-dose activity change, negative = growth inhibition, usual class: inhibitors; further: on the % scale 0 is the no-effect control and ±100 the full control effect; nearly all actives have a fitted effect of over 55% in size
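Compound effects on proliferation are scored in DT40 Tdp1-/-;hTDP1 cells in the absence of CPT. ATP levels (CellTiter-Glo luminescence) are recorded after a ≥48 hr, 37 °C incubation.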
An asterisk follows results filed as active; ? = inconclusive; . = not tested or not shown; [ ] = remark or other dose. Unless noted, the call rests on the fitted dose curve; in most records, active means well fitted curve in the direction sought with a large enough effect; inconclusive means small, poorly fitted or top-dose-only effect, or another doubt; inactive means no such curve, though single readings can be large; an effect the other way counts as inactive or inconclusive. Potency means the concentration at half of the fitted maximal effect.

SMILES	TDP1 inh	TDP1 cell CPT	ClpP mod	TDP1 cell noCPT
CCOC(=O)N1CCN(S(=O)(=O)c2ccc(C(=O)Nc3ccc4c(c3)C(=O)NC4=O)cc2)CC1	-2%	-16%	20µM*	-9%
Cc1conc1NC(c1cccs1)c1ccc2cccnc2c1O (centres undefined)	8%	.	.	.
CNS(=O)(=O)c1cccc2nsnc12	8%	-12%	1%	0.0073µM*
CCOC(=O)c1sc(NC(=S)NC(=O)c2ccccc2)c(C(=O)OCC)c1C	5%	?	1%	?
CCN(CC)C(=O)Cn1cnc2sc(C(=O)Nc3cc(OC)c(OC)c(OC)c3)c(C)c2c1=O	1%	?	1%	12µM*
COc1ccc(OC)c(-c2cc(C(=O)Nc3ccc(C)c(C)c3)no2)c1	-4%	?	4%	18µM*
Cc1ccc(Cn2c(SCc3ccc(C(=O)N4CCCCC4)cc3)nc3ccncc32)cc1	8%	18µM*	-15%	8.2µM*
CC(C)(C)c1ccc(C(=O)N2CCC(=O)N(C(COCc3ccccc3)Cc3ccccc3)CC2)cc1 (centres undefined)	5%	15µM*	-2%	21µM*
Cc1ccc(Nc2nc(N)c([N+](=O)[O-])c(N3CCOCC3)n2)cc1C	8%	23µM*	-1%	21µM*
CC(NC(=O)c1ccc(F)cc1)c1ccccc1 (centres undefined)	2%	-1%	0%	0%
Cn1c(-c2ccccc2O)cc2ccccc21	4%	?	16µM*	18µM*
CC(C)[C@H](NC(=O)c1ccccc1)C(=O)NCCc1ccccc1	0%	-18%	.	?
CC1(Cc2cc(Cl)ccc2C(F)(F)F)C(=O)Nc2ccc(OC(F)(F)F)cc21 (centres undefined)	.	23µM*	3%	13µM*
CC(C)c1csc(CN2CCC(n3nccc3NC(=O)Cc3ccccc3)CC2)n1	3%[56.1 µM]	?	2%	26µM*
N=c1c2c(-c3ccccc3)c(-c3ccccc3)n(Cc3ccco3)c2ncn1CCN1CCOCC1	5%	?	1%	?
CNC(=S)N/N=C1\C(=O)c2cccc3cccc1c23	10%	29µM*	-2%	16µM*
CCS(=O)(=O)N1CCc2cc(C(=O)Nc3cccc(Cl)c3C)ccc21	-3%	?	1%	?
CS(=O)(=O)N1CCN(C(=O)c2cc(-c3cccnc3)nc3ccc(Cl)cc23)CC1	6%	0%	.	?
COc1cccc(CN(C(=O)/C=C/c2ccc(Cl)cc2)C2CCS(=O)(=O)C2)c1 (centres undefined)	5%	?	.	?
C=CCC[C@@H](Cc1ccc(F)cc1)C(=O)OC[C@H](Cc1c[nH]c2ccccc12)NC(=O)[C@@H](CC=C)CC(=O)NCCO	6%	?	1%	?
Cc1cc(C)c(C)c(S(=O)(=O)N2CCN(CC(=O)Nc3ccc([N+](=O)[O-])cc3)CC2)c1C	6%	-5%	2%	-24%
O=C1c2ccccc2C(=O)N1CCc1ccccn1	-1%	?	-1%	-5%
COc1ccc(C(=O)C(=O)N2CCC(Cc3ccccc3)CC2)cc1OC	.	?	-2%	21µM*
CCOC(=O)C1CCN(C(=O)Cn2nc(C)n3c(cc4c(OC)cccc43)c2=O)CC1	-3%	-17%	2.8µM*	-16%
O=C(Nc1nnc(C2=COCCO2)o1)c1ccc(F)cc1	4%	?	2%	?
SMILES	TDP1 inh	TDP1 cell CPT	ClpP mod	TDP1 cell noCPT
CCCn1c2ccccc2c2nnc(SC(CC)C(=O)Nc3cc(C)on3)nc21 (centres undefined)	4%	?	-2%	29µM*
Cc1cc(C)c2c(NC(=O)c3ccccc3Cl)c(C(=O)Nc3ccc(C)c(C)c3)sc2n1	7%	8.2µM*	10%	16µM*
CCOC(=O)c1cccc(NC(=O)CC2C(=O)N(c3ccc(F)cc3)C(=O)N2Cc2cccc(OC)c2)c1 (centres undefined)	3%	?	2%	?
COC(=O)N/N=C/c1cn(CC(C)COc2ccccc2)c2ccccc12 (centres undefined)	8%	?	-2%	23µM*
CCOC(=O)/C=c1\s/c(=C\c2ccc(-c3ccccc3)cc2)c(=O)n1CC(=O)NCc1ccc2c(c1)OCO2	1%	9.2µM*	-2%	9.2µM*
COCCCNC(=O)CC1C[C@H](C(=O)N(C(C)C)C(C)C)[C@@]2(C)c3[nH]c4ccccc4c3CCN2C1=O (some centres undefined)	0%	-38%	-2%	?

Compound activity: PubChem, National Center for Advancing Translational Sciences (NCATS)
